Test results taken from the supplement of paper PMC3334620.
Over roughly 33,000 sequences, “E-score (-0.5 to 0.5)” has its median near -0.043; the highest 2% begin near 0.37. The sample as a whole holds a higher share of the highest values than the screen did.

Biological target: T1, Upc2 (UniProt Q12151)
T1 sequence: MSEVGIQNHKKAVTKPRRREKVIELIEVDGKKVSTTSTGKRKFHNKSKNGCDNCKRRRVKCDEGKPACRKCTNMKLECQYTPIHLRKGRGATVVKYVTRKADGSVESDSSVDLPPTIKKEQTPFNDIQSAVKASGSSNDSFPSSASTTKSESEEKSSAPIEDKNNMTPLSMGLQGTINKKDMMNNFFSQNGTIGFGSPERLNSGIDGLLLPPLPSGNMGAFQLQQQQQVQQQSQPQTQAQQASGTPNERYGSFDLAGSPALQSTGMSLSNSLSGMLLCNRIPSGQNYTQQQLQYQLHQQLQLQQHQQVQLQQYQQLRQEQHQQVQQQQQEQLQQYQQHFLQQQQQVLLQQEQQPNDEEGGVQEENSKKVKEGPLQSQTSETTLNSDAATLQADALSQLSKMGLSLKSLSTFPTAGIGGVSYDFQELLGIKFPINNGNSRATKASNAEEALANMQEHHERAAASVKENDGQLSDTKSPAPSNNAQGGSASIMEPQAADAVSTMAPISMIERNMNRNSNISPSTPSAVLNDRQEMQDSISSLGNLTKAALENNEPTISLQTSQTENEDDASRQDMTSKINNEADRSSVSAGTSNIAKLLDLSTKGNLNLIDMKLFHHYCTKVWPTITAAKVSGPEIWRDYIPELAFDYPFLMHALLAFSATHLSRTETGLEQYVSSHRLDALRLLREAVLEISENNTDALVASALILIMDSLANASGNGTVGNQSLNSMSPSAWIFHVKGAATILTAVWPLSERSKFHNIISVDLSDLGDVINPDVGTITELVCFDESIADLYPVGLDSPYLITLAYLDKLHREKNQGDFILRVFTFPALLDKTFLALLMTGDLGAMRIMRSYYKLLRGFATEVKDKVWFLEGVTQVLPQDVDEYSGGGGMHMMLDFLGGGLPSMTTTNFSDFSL
Assay: PBM E-score (8-mer binding enrichment) (E-score (-0.5 to 0.5)); higher = stronger / more preferred TF binding
Conditions: protein concentration: 200 nM; construct: GST-full length
Procedure: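 Universal 'all 10-mer' protein binding microarrays (Agilent AMADID 015681) probed with GST-tagged S. cerevisiae TFs (full-length or DBD) made by in vitro transcription/translation (PURExpress), about 100-200 nM. Bound TF was detected with fluorescent anti-GST. Each ungapped 8-mer (which stands for itself and its reverse complement) is scored by the PBM enrichment score (E-score), a modified Wilcoxon-Mann-Whitney statistic from -0.5 to +0.5, computed with the Universal PBM Analysis Suite. Scale: above 0.35 generally sequence-specific binding.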

Row | Sequence | PBM E-score
1 | CGGGACCC | -0.177
2 | AGCCAATC | -0.0383
3 | CCTACGAA | 0.228
4 | CATCCTAC | -0.0778
5 | CCTGCCAA | -0.0976
6 | GCCGGGTA | -0.143
7 | AAAAACGT | 0.0237
8 | AACGAAGC | 0.408
9 | GCTCTCAC | -0.32
10 | AACGAGAG | 0.425
11 | CTTCGTAC | 0.458
12 | TCACGTAA | 0.0344
13 | AATGAGCT | -0.163
14 | CGGAGAAA | 0.158
15 | ACCTCGTC | 0.0626
16 | ATACGAAG | 0.476
17 | CGCCTTAC | 0.155
18 | AACGACTG | 0.389
19 | GTTACGGA | 0.233
20 | AGGATAGG | -0.0689
21 | CTCTTCCA | -0.0797
22 | CAATAAGG | -0.351
23 | CAACGACG | 0.296
24 | CGTTAAAG | 0.4
25 | ATTGGGAC | -0.218
26 | CACGATAC | 0.197

Row | Sequence | PBM E-score
27 | ATTTATAA | 0.0439
28 | CAACGAGC | 0.286
29 | CGCAAGCG | 0.115
30 | CCATCGTA | 0.44
31 | CCTCGTAG | 0.389
32 | GTACGAAA | 0.442
33 | AAACCAAA | 0.118
34 | ACTTCACG | 0.0222
35 | ACATCGTG | -0.0454
36 | GACGACAC | -0.079
37 | TTCGAGAA | 0.109
38 | ATACGGGC | 0.426
39 | CCCATACC | 0.0537
40 | ACTGTACG | 0.433
41 | ACGCAGTG | 0.0743
42 | CGGGGGGC | 0.063
43 | CCGATACA | 0.159
44 | CCGTTTCA | 0.159
45 | CCTTAACG | 0.38
46 | CACATACA | -0.107
47 | AAAGCATG | -0.169
48 | TAGATTAA | 0.104
49 | CCGTATGA | 0.392
50 | GGTGTGGA | 0.00988
51 | CACGACAA | 0.0377
52 | CTAAACTC | 0.0155

Row | Sequence | PBM E-score
53 | GACGATCA | -0.0322
54 | AGCCATAT | 0.0338
55 | ATAAGATA | 0.146
56 | AGTTTATA | 0.129
57 | CACCTCCC | -0.174
58 | AACTGGTG | -0.163
59 | CCTTGTCC | -0.205
60 | ATCGACTG | 0.0556
61 | CCACGAGC | -0.0694
62 | ACATTCGG | 0.0333
63 | ACGAGCCG | 0.371
64 | AGTATCAG | -0.235
65 | CACGAGTC | 0.00415
66 | GTATCGTA | 0.423
67 | CCGTTTAG | 0.468
68 | CTCGGTTA | 0.381
69 | ACCCTCGC | 0.0921
70 | CGTTAACG | 0.422
71 | CCTCACGA | -0.219
72 | CGGACGAC | -0.21
73 | ACGAACGG | 0.387
74 | ATGTATAA | 0.0845
75 | CGCTAAAC | 0.345
76 | CCGTTTAC | 0.451
77 | CATTCGTA | 0.416
78 | TCTGATCA | -0.317

Row | Sequence | PBM E-score
79 | CACGAGCC | 0.0758
80 | ACCTTGGG | -0.219
81 | CACCCTTC | -0.0111
82 | CGAAACGC | 0.15
83 | GGCGTAAA | 0.279
84 | ACGAAGGG | 0.287
85 | AGTCTTTC | -0.0324
86 | ACTCGACA | 0.0576
87 | AGCAGACC | -0.0454
88 | CGGTTCAC | -0.117
89 | GGATCTTA | 0.146
90 | GAGCAGCA | -0.098
91 | ATGTACGA | 0.472
92 | GACCAAGC | -0.234
93 | CCTATACA | 0.151
94 | ACCGACTA | 0.0499
95 | AGCTACTC | -0.129
96 | CGCAACGC | 0.0437
97 | ACCCTCGA | -0.244
98 | ACTTACGG | 0.194
99 | GGGAGGTA | 0.132
100 | AAAGGGGC | -0.127
101 | CCTATGCC | -0.13
102 | AACACTGA | 0.0163
